# Measurements reported in article PMC7862700, “An all-to-all approach to the identification of sequence-specific readers for epigenetic DNA modifications on cytosine”.
# What was measured:
# Assay in all cases: DAPPL (digital affinity profiling via proximity ligation, sequencing); 10 mM Tris-HCl pH 7.5, 50 mM NaCl, 1 mM DTT, 4% glycerol, room temperature, 30 min; GST-TFs on glutathione beads, 16-mer random dsDNA library, 0.1% formaldehyde crosslink after washing; high values mean tight binding
# Conditions in all cases: protein: recombinant; tags: N-terminal GST; dsDNA, one strand shown
# ERF = molecular target: T1, ERF (Homo sapiens, UniProt P50548 1-548)
# T1 sequence: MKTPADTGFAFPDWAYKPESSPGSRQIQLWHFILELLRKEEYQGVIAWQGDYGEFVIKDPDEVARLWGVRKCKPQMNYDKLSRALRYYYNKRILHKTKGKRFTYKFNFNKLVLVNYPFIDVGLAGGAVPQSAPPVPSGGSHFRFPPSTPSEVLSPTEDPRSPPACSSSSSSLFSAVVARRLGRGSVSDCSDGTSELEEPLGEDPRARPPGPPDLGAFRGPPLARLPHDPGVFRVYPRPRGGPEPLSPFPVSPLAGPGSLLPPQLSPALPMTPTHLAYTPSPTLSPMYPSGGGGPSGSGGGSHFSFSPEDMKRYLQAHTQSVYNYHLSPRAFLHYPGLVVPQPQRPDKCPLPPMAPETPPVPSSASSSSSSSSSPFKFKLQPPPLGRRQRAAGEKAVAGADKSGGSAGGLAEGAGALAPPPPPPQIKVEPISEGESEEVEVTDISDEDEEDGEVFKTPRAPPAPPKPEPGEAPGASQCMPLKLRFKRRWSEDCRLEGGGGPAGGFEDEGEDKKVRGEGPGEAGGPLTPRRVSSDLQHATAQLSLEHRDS
# Procedure, shortened: (§1)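 Human transcription factors fused to GST were expressed in yeast, captured on glutathione beads, given DNA barcodes and pooled with a GST-only negative control. Pools were incubated with 200 nmole of a 16-mer random double-stranded DNA library in Tris/NaCl/DTT/glycerol buffer at room temperature for 30 min. They were then washed, crosslinked with 0.1% formaldehyde, proximity-ligated (BsaI/T4 ligase, 1 h, 37 °C), PCR-amplified and sequenced on an Illumina NextSeq500. Binding signal is each 6-mer's read frequency for a factor divided by its frequency for the GST control.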
# ETV3L = molecular target: T2, ETV3L (Homo sapiens, UniProt Q6ZN32 1-361)
# T2 sequence: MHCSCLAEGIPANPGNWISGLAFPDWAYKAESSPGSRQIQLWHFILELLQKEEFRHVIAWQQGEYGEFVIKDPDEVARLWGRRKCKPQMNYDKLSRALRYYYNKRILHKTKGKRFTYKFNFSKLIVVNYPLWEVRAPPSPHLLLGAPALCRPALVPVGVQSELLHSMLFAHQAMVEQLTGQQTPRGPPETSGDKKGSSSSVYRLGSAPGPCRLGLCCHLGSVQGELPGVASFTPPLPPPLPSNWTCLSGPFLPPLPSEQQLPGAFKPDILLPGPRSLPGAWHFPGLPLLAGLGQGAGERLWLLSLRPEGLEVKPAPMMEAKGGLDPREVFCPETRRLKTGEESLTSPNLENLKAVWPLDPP
# Procedure, shortened: as §1
# ETS2 = molecular target: T3, ETS2 (Homo sapiens, UniProt P15036 1-469)
# T3 sequence: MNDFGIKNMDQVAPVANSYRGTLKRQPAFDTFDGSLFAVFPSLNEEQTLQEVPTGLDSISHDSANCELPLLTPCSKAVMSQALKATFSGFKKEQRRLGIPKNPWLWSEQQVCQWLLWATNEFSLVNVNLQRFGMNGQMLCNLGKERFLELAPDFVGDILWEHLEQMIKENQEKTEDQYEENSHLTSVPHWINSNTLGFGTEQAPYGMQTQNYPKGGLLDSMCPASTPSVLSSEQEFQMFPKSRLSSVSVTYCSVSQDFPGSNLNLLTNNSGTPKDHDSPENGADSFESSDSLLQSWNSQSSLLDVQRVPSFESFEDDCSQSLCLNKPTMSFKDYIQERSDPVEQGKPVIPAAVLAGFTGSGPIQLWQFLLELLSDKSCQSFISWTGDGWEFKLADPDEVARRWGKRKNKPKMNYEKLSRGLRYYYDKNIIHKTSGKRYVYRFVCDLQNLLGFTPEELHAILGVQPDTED
# Procedure, shortened: as §1
# SPDEF = molecular target: T4, SPDEF (Homo sapiens, UniProt O95238 1-335)
# T4 sequence: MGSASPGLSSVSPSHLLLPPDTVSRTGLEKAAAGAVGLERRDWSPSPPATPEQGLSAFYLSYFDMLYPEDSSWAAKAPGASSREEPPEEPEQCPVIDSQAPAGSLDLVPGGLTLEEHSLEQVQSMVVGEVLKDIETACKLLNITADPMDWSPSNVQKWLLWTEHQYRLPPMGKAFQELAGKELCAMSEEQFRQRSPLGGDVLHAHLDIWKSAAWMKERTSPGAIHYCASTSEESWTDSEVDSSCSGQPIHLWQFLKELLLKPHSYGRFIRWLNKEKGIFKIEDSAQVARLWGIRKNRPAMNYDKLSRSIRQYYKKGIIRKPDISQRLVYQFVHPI
# Procedure, shortened: as §1
# ETV7 = molecular target: T5, ETV7 (Homo sapiens, UniProt Q9Y603 1-341)
# T5 sequence: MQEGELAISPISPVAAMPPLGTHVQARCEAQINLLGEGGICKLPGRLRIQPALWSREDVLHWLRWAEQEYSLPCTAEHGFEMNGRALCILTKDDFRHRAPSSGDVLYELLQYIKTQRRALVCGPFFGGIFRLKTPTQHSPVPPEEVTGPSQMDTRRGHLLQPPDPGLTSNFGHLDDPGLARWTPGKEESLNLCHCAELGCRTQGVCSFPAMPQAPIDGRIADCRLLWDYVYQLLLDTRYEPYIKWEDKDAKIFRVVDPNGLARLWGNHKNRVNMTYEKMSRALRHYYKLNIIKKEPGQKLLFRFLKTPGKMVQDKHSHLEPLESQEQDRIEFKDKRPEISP
# Procedure, shortened: as §1
# ELF5 = molecular target: T6, ELF5 (Homo sapiens, UniProt Q9UKW6-2 1-255)
# T6 sequence: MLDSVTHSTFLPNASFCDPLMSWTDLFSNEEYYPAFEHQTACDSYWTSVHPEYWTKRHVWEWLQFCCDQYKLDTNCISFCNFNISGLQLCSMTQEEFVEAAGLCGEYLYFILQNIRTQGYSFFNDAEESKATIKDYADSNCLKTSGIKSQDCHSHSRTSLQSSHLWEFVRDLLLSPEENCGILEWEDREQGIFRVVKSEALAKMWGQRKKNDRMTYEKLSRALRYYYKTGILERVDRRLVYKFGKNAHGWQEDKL
# Procedure, shortened: as §1
# ETV3 = molecular target: T7, ETV3 (Homo sapiens, UniProt P41162-2 1-143)
# T7 sequence: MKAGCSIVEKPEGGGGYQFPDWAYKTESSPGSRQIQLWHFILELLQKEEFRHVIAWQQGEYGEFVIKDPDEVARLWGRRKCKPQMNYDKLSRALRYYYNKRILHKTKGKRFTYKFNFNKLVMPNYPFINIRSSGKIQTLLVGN
# Procedure, shortened: as §1
# ETV6 = ETV6 (Homo sapiens, UniProt P41212 1-452)
# Procedure, shortened: as §1
# ETV6, sequence (P41212 whole entry): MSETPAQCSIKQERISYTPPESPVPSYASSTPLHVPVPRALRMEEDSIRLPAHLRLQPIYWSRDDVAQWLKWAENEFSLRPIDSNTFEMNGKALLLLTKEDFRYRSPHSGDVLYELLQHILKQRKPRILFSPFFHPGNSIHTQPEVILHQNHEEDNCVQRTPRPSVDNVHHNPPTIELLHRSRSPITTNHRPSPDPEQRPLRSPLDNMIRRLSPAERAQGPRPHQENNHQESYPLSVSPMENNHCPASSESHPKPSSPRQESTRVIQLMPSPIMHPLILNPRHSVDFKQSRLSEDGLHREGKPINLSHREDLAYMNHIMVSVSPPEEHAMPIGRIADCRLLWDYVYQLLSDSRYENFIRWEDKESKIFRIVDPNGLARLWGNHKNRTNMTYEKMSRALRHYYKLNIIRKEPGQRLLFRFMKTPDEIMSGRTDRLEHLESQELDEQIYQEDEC
Sequence,binding signal (ERF),binding signal (ETV3L),binding signal (ETS2),binding signal (SPDEF),binding signal (ETV7),binding signal (ELF5),binding signal (ETV3),binding signal (ETV6)
ACCCGA,"1.22 fold enrichment (6-mer frequency, TF over GST control)","1.05 fold enrichment (6-mer frequency, TF over GST control)","1.07 fold enrichment (6-mer frequency, TF over GST control)","1.03 fold enrichment (6-mer frequency, TF over GST control)","1.11 fold enrichment (6-mer frequency, TF over GST control)","1.01 fold enrichment (6-mer frequency, TF over GST control)","1.05 fold enrichment (6-mer frequency, TF over GST control)","1.04 fold enrichment (6-mer frequency, TF over GST control)"
AAGTAG,"1.22 fold enrichment (6-mer frequency, TF over GST control)","1.16 fold enrichment (6-mer frequency, TF over GST control)","1.31 fold enrichment (6-mer frequency, TF over GST control)","1.07 fold enrichment (6-mer frequency, TF over GST control)","1.23 fold enrichment (6-mer frequency, TF over GST control)","1.28 fold enrichment (6-mer frequency, TF over GST control)","1.26 fold enrichment (6-mer frequency, TF over GST control)","1.28 fold enrichment (6-mer frequency, TF over GST control)"
GTTTAC,"1.12 fold enrichment (6-mer frequency, TF over GST control)","1.12 fold enrichment (6-mer frequency, TF over GST control)","1.13 fold enrichment (6-mer frequency, TF over GST control)","1.12 fold enrichment (6-mer frequency, TF over GST control)","1.22 fold enrichment (6-mer frequency, TF over GST control)","1.13 fold enrichment (6-mer frequency, TF over GST control)","1.07 fold enrichment (6-mer frequency, TF over GST control)","1.19 fold enrichment (6-mer frequency, TF over GST control)"
ATTCCA,"1.14 fold enrichment (6-mer frequency, TF over GST control)","1.31 fold enrichment (6-mer frequency, TF over GST control)","1.15 fold enrichment (6-mer frequency, TF over GST control)","1.11 fold enrichment (6-mer frequency, TF over GST control)","1.1 fold enrichment (6-mer frequency, TF over GST control)","1.15 fold enrichment (6-mer frequency, TF over GST control)","1.15 fold enrichment (6-mer frequency, TF over GST control)","1.19 fold enrichment (6-mer frequency, TF over GST control)"
TACCGA,"1.05 fold enrichment (6-mer frequency, TF over GST control)","1.13 fold enrichment (6-mer frequency, TF over GST control)","1.12 fold enrichment (6-mer frequency, TF over GST control)","1.12 fold enrichment (6-mer frequency, TF over GST control)","1.01 fold enrichment (6-mer frequency, TF over GST control)","1.08 fold enrichment (6-mer frequency, TF over GST control)","1.09 fold enrichment (6-mer frequency, TF over GST control)","1.09 fold enrichment (6-mer frequency, TF over GST control)"
TACACG,"1.06 fold enrichment (6-mer frequency, TF over GST control)","1.03 fold enrichment (6-mer frequency, TF over GST control)","1.11 fold enrichment (6-mer frequency, TF over GST control)","1.18 fold enrichment (6-mer frequency, TF over GST control)","1.15 fold enrichment (6-mer frequency, TF over GST control)","1.13 fold enrichment (6-mer frequency, TF over GST control)","1.08 fold enrichment (6-mer frequency, TF over GST control)","1.07 fold enrichment (6-mer frequency, TF over GST control)"
CCACTG,"1.22 fold enrichment (6-mer frequency, TF over GST control)","1.15 fold enrichment (6-mer frequency, TF over GST control)","1.16 fold enrichment (6-mer frequency, TF over GST control)","1.14 fold enrichment (6-mer frequency, TF over GST control)","1.1 fold enrichment (6-mer frequency, TF over GST control)","1.09 fold enrichment (6-mer frequency, TF over GST control)","1.15 fold enrichment (6-mer frequency, TF over GST control)","1.22 fold enrichment (6-mer frequency, TF over GST control)"
TTGCGC,"1.28 fold enrichment (6-mer frequency, TF over GST control)","1.13 fold enrichment (6-mer frequency, TF over GST control)","1.16 fold enrichment (6-mer frequency, TF over GST control)","1.06 fold enrichment (6-mer frequency, TF over GST control)","1.12 fold enrichment (6-mer frequency, TF over GST control)","1.03 fold enrichment (6-mer frequency, TF over GST control)","1.07 fold enrichment (6-mer frequency, TF over GST control)","1.06 fold enrichment (6-mer frequency, TF over GST control)"
CACTCG,"1.1 fold enrichment (6-mer frequency, TF over GST control)","1.11 fold enrichment (6-mer frequency, TF over GST control)","1.22 fold enrichment (6-mer frequency, TF over GST control)","1.04 fold enrichment (6-mer frequency, TF over GST control)","1.13 fold enrichment (6-mer frequency, TF over GST control)","1.05 fold enrichment (6-mer frequency, TF over GST control)","1.09 fold enrichment (6-mer frequency, TF over GST control)","1.1 fold enrichment (6-mer frequency, TF over GST control)"
